Assay results published in PubChem BioAssay (NCATS).
Results filed as inconclusive are left out. Entries that show only a call come without a potency. Calls of active or inactive are those of the source. Calls follow the shape of the dose curve; as a rule, active = well fitted inhibition curve with a large enough effect; inconclusive = small, poorly fitted or top-dose-only effect; inactive = flat fitted curve, though single readings scatter.

Each compound was assayed on Zika virus NS2B-NS3 protease (assay: Primary screen GU AMC qHTS for Zika virus inhibitors (AID 1347154; also: nearly all actives have a fitted effect of over 70% in size)). Conditions: Zika NS2B-NS3 unlinked protease, AMC fluorogenic substrate; series mostly up to 54.1 µM.
Summary of the method: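 Unlinked Zika NS2B hydrophilic domain/NS3 protease domain noncovalent complex (25 nM final) in 10 mM Tris-HCl pH 8.0, 0.01% Tween 20, with AMC peptide substrate. Fluorescence (ex 340, em 450 nm) change over 15 min, room temperature; percent inhibition fitted to 4-parameter Hill equation.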
`CCOc1ccc(Cc2nccc3cc(OCC)c(OCC)cc23)cc1OCC` was tested, and the Potency was “inactive”. In the case of `CC1(C)O[C@@H]2C[C@H]3[C@@H]4CCC5=CC(=O)CC[C@]5(C)[C@@]4(F)[C@@H](O)C[C@]3(C)[C@]2(C(=O)CCl)O1`, the Potency was “inactive”. With `COc1cccc2c1C(=O)c1c(O)c3c(c(O)c1C2=O)C[C@@](O)(C(C)=O)C[C@@H]3O[C@H]1C[C@H](N)[C@H](O)[C@H](C)O1` the Potency was “inactive”. `CC(C)COC(=O)c1ccc(N)cc1` was tested, and the Potency was “inactive”. `CN=C(NC#N)Nc1ccc(C2=NNC(=O)CC2C)cc1` (stereo not given) was tested, and the Potency was “inactive”.
